Tested on: Plasmodium falciparum
Test: GSK_TCMDC: Inhibition of Plasmodium falciparum Dd2 in whole red blood cells, using parasite LDH activity as an index of growth. Test compounds present at 2uM
Type: functional

Which Inhibition does the source give for `COc1ccc(NC(=O)[C@H](Cc2ccccc2)Nc2cc(C)nc(NCCc3ccccc3)n2)cc1.O=C(O)C(F)(F)F` here?
Its Inhibition is 83%.

Which Inhibition does the source give for `CC(C)(C)c1ccc(NC(=O)c2ccc(CN3CCCN(Cc4cccc(O)c4)CC3)cc2)cc1.O=C(O)C(F)(F)F` here?
The Inhibition was 62%.

With `Br.CC1CCC2(CC1)N=C(N)N=C(N)N2OCc1ccc(Br)c2ccccc12` (configuration not stated) as the compound, how does the Inhibition read?
Its Inhibition is 40%.

With `Cc1ccc(C)c(NC(=O)CC2C(=O)N(c3ccccc3)C(=S)N2Cc2ccco2)c1` (configuration not stated) as the compound, how does the Inhibition read?
The Inhibition was 99%.

How did the Inhibition turn out when `CCn1c(-c2nc(-c3ccc4c(c3)OCO4)cnc2N)nc2cnccc21` was run?
Its Inhibition is 98%.

For `Cc1cc(Nc2ccc(C)c(C)c2)n2nc(C)nc2n1`, which Inhibition is on record?
Its Inhibition is 45%.

How did the Inhibition turn out when `CCN(CC)CCN(Cc1ccc(-c2ccc(C(F)(F)F)cc2)cc1)C(=O)c1c[nH]c2ccc(Br)cc12` was run?
Its Inhibition is 74%.

`COc1cc(O)c2c(=O)c(OC)c(-c3cccc(Cl)c3OCC(=O)O)oc2c1OC` was tested. Which Inhibition did it give?
Its Inhibition is 0%.

With `COc1c(C2CCN(CCCCNC(=O)c3cc(-c4ccc(Cl)cc4)[nH]c3C)CC2)ccc2c1CCCC2` as the compound, how does the Inhibition read?
Its Inhibition is 91%.

Which Inhibition does the source give for `CN1CCN(c2ccnc3ccc(NC(=O)Nc4ccc(Cl)c(Cl)c4)cc23)CC1` here?
Its Inhibition is 17%.

How did the Inhibition turn out when `O=C(NCc1ccc(C(=O)NCc2cccc3ccccc23)cc1)c1ccc(O)c(-c2ccc(Cl)c(Cl)c2)c1` was run?
Its Inhibition is 31%.

With `CCc1cn2c3c(cc(C(=O)N[C@@H](Cc4ccccc4)[C@H](O)CNC4CCOCC4)cc13)N(C)S(=O)(=O)C2.O=CO` as the compound, how does the Inhibition read?
Its Inhibition is 98%.

Which Inhibition does the source give for `COc1ccc2ncc(Cl)c([C@@H](O)CN3CCC(NCc4cc5c(cn4)OCCO5)CC3)c2c1.Cl` here?
The Inhibition was 100%.

Which Inhibition does the source give for `O=C(Nc1ccccc1O)c1ccc(Oc2cccc(C(=O)Nc3ccccc3O)c2)cc1` here?
The Inhibition was 70%.

`N#Cc1ccc(CN2CCCN(Cc3cccc(NC(=O)c4cc5ccccc5s4)c3)CC2)cc1.O=C(O)C(F)(F)F` was tested. Which Inhibition did it give?
The Inhibition was 36%.

How did the Inhibition turn out when `CN(C)CCNc1ncnc2c1[nH]c1ccc(Cl)cc12` was run?
Its Inhibition is 8%.

With `CCCCCCCN1CCC(NC(=O)Nc2ccnc3ccc(OC)cc23)C(CO)C1.O=C(O)C(=O)O` (configuration not stated) as the compound, how does the Inhibition read?
Its Inhibition is 69%.

For `CC1=C(C(=O)Nc2ccccc2)C(c2ccc([N+](=O)[O-])cc2)n2ncc(C(=O)Nc3ccccc3)c2N1` (configuration not stated), which Inhibition is on record?
The Inhibition was 68%.

How did the Inhibition turn out when `O=C(c1cc2cccc([N+](=O)[O-])c2[nH]1)N1CCC(CCN2CCC(c3c[nH]c4ccccc34)CC2)CC1` was run?
Its Inhibition is 24%.

Which Inhibition does the source give for `N#Cc1ccc(CN2CCCN(Cc3cccc(NC(=O)c4ccc(-c5ccccc5)cc4)c3)CC2)cc1.O=C(O)C(F)(F)F` here?
The Inhibition was 12%.

With `CN(C)CCNC(=O)N1CCCN(c2ncnc3cc(-c4ccc(Cl)cc4)sc23)CC1.O=C(O)C(F)(F)F` as the compound, how does the Inhibition read?
Its Inhibition is 21%.

Which Inhibition does the source give for `CCCc1ccc(C2CCN(CCCCNC(=O)c3ccc(NC(=O)c4ccc(Cl)cc4)cc3)CC2)cc1` here?
The Inhibition was 100%.

With `O=C(NCc1ccc(Cl)cc1)c1ccc(C(=O)NCC2CCCN2CC2CCCCC2)cc1.O=C(O)C(F)(F)F` (configuration not stated) as the compound, how does the Inhibition read?
Its Inhibition is 10%.

For `Cl.O=c1cc(NCCCNCc2cc3ccccc3s2)[nH]c2ccccc12`, which Inhibition is on record?
Its Inhibition is 0%.

With `COc1ccc2ncc(C#N)c(CCN3CCC(NCc4ccc5c(c4)OCCO5)CC3)c2c1.Cl` as the compound, how does the Inhibition read?
The Inhibition was 31%.

For `CC(C)Sc1ccc(Cl)cc1CON1C(=N)N=C(N)NC1(C)C.Cl`, which Inhibition is on record?
Its Inhibition is 90%.

How did the Inhibition turn out when `COc1ccc(-c2ccc(CNC(=O)c3ccc(Cl)cc3)c(F)c2)cc1CN1CCCN(C)CC1.O=C(O)C(F)(F)F` was run?
The Inhibition was 48%.

For `CCC(C)CNC(=O)CN1CN(c2ccccc2)C2(CCN(C(=O)c3ccc(Br)cc3)CC2)C1=O` (configuration not stated), which Inhibition is on record?
Its Inhibition is 88%.

For `CN(C)C(CNc1ncnc2cc(Cl)ccc12)Cc1ccccc1` (configuration not stated), which Inhibition is on record?
Its Inhibition is 88%.

How did the Inhibition turn out when `COc1ccc(-c2cccc(NC(=O)c3ccc(Cl)cc3)c2)cc1CN1CCCC1.O=C(O)C(F)(F)F` was run?
Its Inhibition is 52%.

How did the Inhibition turn out when `CCN1CCN(CCCNc2c3ccc(Cl)cc3nc3ccc(O)cc23)CC1` was run?
Its Inhibition is 1%.

Which Inhibition does the source give for `Cc1cc(C)n(-c2nc(Nc3cccc(C(F)(F)F)c3)nc(-n3nc(C)cc3C)n2)n1` here?
Its Inhibition is 88%.

Source: ChEMBL document CHEMBL1157539, “Thousands of chemical starting points for antimalarial lead identification” (Nature, 2010)
